C diff HTS: blocks growth of Clostridium difficile; growth activity, negative = inhibition, % at 16 µg/mL (by protocol); AID 1259249; 0.25% of 86,000 active; Clostridium difficile clinical isolate growth, OD600, 24 h; hits give low values;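 active means mean growth activity at or below -80% and every replicate also at or below -80%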;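 further: 0% = DMSO wells and -100% = levofloxacin 16 µg/mL wells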
Pf Dd2 growth: blocks growth of Plasmodium falciparum Dd2 parasites | P. falciparum Dd2 growth, SYBR Green, 72 h; hits give low values | activity change, % at 10 µM | 2.3% of 94,000 active | AID 1159554; in the data active means activity change below about -80%
T cruzi growth-1: blocks T. cruzi growth in NIH3T3 culture | T. cruzi beta-gal in NIH3T3, GalScreen luminescence, 90 h | 5.9% of 77,000 active | inhibition, % at 8.34 µM;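 active means mean inhibition above about 93%, with at least 55% of replicates each passing it, limit read from the data, passing the limit was not always enough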
T cruzi growth-2: inhibitors of T. cruzi proliferation. shares compounds with T cruzi growth-1. T. cruzi beta-gal in NIH3T3, GalScreen luminescence, 90 h. inhibition, % at 8.35 µM. 72% of 5,600 active;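 active means mean replicate inhibition above about 95% and at least 55% of replicates individually reaching it, limit read from the data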
T cruzi growth-3: blocks T. cruzi growth in NIH3T3 host cells. inhibition, % at 2.09 µM. shares compounds with T cruzi growth-1. 21% of 5,600 active. T. cruzi beta-gal in NIH3T3, GalScreen luminescence, 90 h;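 active means mean inhibition above about 95%, with at least 55% of replicates also reaching it, limit read from the data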;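 further: plate controls were neutral control median for no effect and positive control median for full effect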
3T3 cytotox: kills mouse NIH/3T3 fibroblasts; shares compounds with T cruzi growth-1; 14% of 5,600 active; cytotoxicity (signal decrease), % at 8.35 µM; AID 651742; NIH/3T3 viability, CellTiter-Glo ATP luminescence, 90 h;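 active means mean signal decrease across replicates above about 35% based on untreated-well scatter, with enough replicates individually passing, limit read from the data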;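 further: 0% = median of neutral control wells and 100% = median of positive control wells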
NIH3T3 tox 2: NIH/3T3 (mouse) viability loss | AID 651744 | 56% of 5,600 active | NIH/3T3 viability, CellTiter-Glo ATP luminescence, 90 h | inhibition, % at 24.9 µM | shares compounds with T cruzi growth-1;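 active means mean loss of cell viability signal at or above a set limit, and enough replicates individually reaching it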;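 further: 0% = median of neutral control wells and 100% = median of positive control wells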
* hit, by the source's call; ? = inconclusive; nt = no result given. Most compounds without a hit are left out; they make up all but 6.8% or so of the library.

SMILES	C diff HTS	Pf Dd2 growth	T cruzi growth-1	others
O=C(NCCCN1CCOCC1)[C@@H]1[C@@H](CO)[C@@H]2Cn3c(ccc(C4=CCCC4)c3=O)[C@H]1N2	5	16	?	T cruzi growth-2=51;T cruzi growth-3=11;3T3 cytotox=17;NIH3T3 tox 2=-4
C[C@@H]1CCCCO[C@H](CN(C)Cc2ccc(C(F)(F)F)cc2)[C@H](C)CN([C@@H](C)CO)C(=O)c2cc(NC(=O)Nc3cccc4ccccc34)ccc2O1	0	-43	?	T cruzi growth-2=103*;T cruzi growth-3=109*;3T3 cytotox=?;NIH3T3 tox 2=17
C[C@@H]1CN([C@@H](C)CO)C(=O)c2cc(NC(=O)Nc3cccc4ccccc34)ccc2O[C@H]1CN(C)Cc1ccc(-c2ccccc2)cc1	-4	12	73
CO[C@H]1CN(C)C(=O)c2ccc(NC(=O)c3nc4ccccc4s3)cc2OC[C@H](C)N(Cc2cncnc2)C[C@@H]1C	nt	-42	nt
COc1ccc2c3c([nH]c2c1)[C@H](CO)N(Cc1ccccn1)CC31CCN(Cc2cccc(F)c2)CC1	6	-78	nt
C[C@@H]1CN([C@H](C)CO)C(=O)c2cc(N(C)C)ccc2O[C@H]1CN(C)Cc1ccc(Cl)c(Cl)c1	-6	-11	58
O=C(c1ccc(F)cc1)N1CCCCN2[C@H](C1)[C@H](c1ccc(-c3ccccc3)cc1)[C@@H]2CO	30	-10	93
C[C@@H]1CN([C@@H](C)CO)C(=O)Cc2cc(NC(=O)C3CC3)ccc2O[C@@H]1CN(C)C(=O)Nc1ccc(C(F)(F)F)cc1	-2	11	33
C[C@H](CO)N1C[C@H](C)[C@H](CN(C)C(=O)C2CCCCC2)Oc2cc(C#CC3CC3)ccc2S1(=O)=O	2	-40	?	T cruzi growth-2=106*;T cruzi growth-3=67;3T3 cytotox=11;NIH3T3 tox 2=27
COCC(=O)N1[C@H](CO)[C@@H](c2ccc(C3=CCCCC3)cc2)[C@@H]1C#N	1	20	?	T cruzi growth-2=108*;T cruzi growth-3=2;3T3 cytotox=7;NIH3T3 tox 2=7
COc1ccccc1-c1ccc2c(c1)O[C@H](CN(C)S(=O)(=O)c1ccccc1)[C@H](C)CN([C@@H](C)CO)S2(=O)=O	9	-51	?	T cruzi growth-2=103*;T cruzi growth-3=63;3T3 cytotox=17;NIH3T3 tox 2=44*
COCC#Cc1ccc([C@@H]2[C@@H](CO)N3CCCCN(Cc4ccncc4)C[C@H]23)cc1	-1	8	57
O=C(c1ccc(F)cc1)N1CC[C@@H]2[C@@H](CO)Nc3ccc(C#Cc4ccccc4F)cc3[C@@H]21	-22	-12	52
COc1ccc(CN(C)C[C@@H]2OCCCC[C@@H](C)Oc3ccc(N(C)C)cc3C(=O)N([C@H](C)CO)C[C@H]2C)cc1	5	-14	50
O=C(Nc1ccc2c(c1)[C@H]1C[C@@H](CC(=O)N3CCc4ccccc4C3)O[C@@H](CO)[C@H]1O2)C1CCOCC1	0	11	-31
O=C(Nc1nccs1)[C@H]1[C@H](CO)[C@H]2Cn3c(cccc3=O)[C@H]2N1C(=O)C1CCC1	0	1	85
Cc1noc(C)c1S(=O)(=O)N(C)C[C@H]1OCCCC[C@@H](C)Oc2ccc(NS(=O)(=O)c3ccc(Cl)cc3)cc2C(=O)N([C@@H](C)CO)C[C@@H]1C	-4	-77	100*	T cruzi growth-2=107*;T cruzi growth-3=91;3T3 cytotox=33;NIH3T3 tox 2=19
O=C(N[C@@H]1CC[C@@H](CCNS(=O)(=O)c2ccccc2Cl)O[C@H]1CO)c1ccccc1	4	-5	3
C[C@@H]1CCCCO[C@@H](CN(C)Cc2ccc(Cl)c(Cl)c2)[C@@H](C)CN([C@@H](C)CO)C(=O)c2cc(NS(=O)(=O)c3cn(C)cn3)ccc2O1	6	-38	34
C[C@H](CO)N1C[C@H](C)[C@@H](CN(C)C(=O)Nc2ccc(F)cc2)Oc2c(NC(=O)CCCCCC(=O)Nc3ccccc3N)cccc2C1=O	-6	-63	nt
O=C(C[C@H]1C=C[C@@H](NC(=O)Nc2ccc3c(c2)OCO3)[C@H](CO)O1)NCc1ccc2c(c1)OCO2	-3	-5	-3
